About 79,000 compounds went through this panel and 15% of them were active in at least one assay; those are over-represented in the sample as a whole. Unmarked numbers belong to inactive results. The source made the active and inactive calls. Cut-off read from the data, not from the text of the source: active = growth inhibition above about 70%; inactive = the rest.
Assay: NCI Yeast Anticancer Drug Screen. Data for the wt2 strain (AID 169);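 note: 0% = growth of vehicle-treated yeast cultures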
Details: S. cerevisiae wt2 strain growth inhibition, hits give high values
Protocol: Growth inhibition of yeast strains with defined genetic alterations is measured as a screen for potential anti-cancer activity. Selected strains with alterations in DNA damage repair or cell cycle control were exposed to compounds and growth inhibition was measured relative to vehicle treated controls. The strain used in this assay is wt2

Structure (SMILES) | growth inhibition (at 1.2 µM) [%] | growth inhibition (at 3.7 µM) [%] | growth inhibition (at 11.0 µM) [%] | growth inhibition (at 33.0 µM) | growth inhibition (at 100.0 µM)
CN(C)CCNC(=O)c1cccc2nc3c4ccccc4c4ccccc4c3nc12 | 1 | 9 | 29 | 97% (active) | 94% (active)
CC(=O)CC[N+](C)(C)C | -22 | -1 | -25 | -31% | -30%
Cc1c(N=Nc2ccc(Cl)cc2)c(C)n(C2OC(CO)C(O)C(O)C2O)c(=S)c1C#N (stereo not given) | -2 | -3 | 1 | 37% | 90% (active)
COc1ccc2cc(CN3CCC(C4CCN(Cc5ccc6cc(OC)ccc6c5)CC4)CC3)ccc2c1 | 0 | 15 | 7 | -3% | 98% (active)
Cc1cc(NCCCN(C)C)c2ccc3c(ccc4c(NCCCN(C)C)cc(C)nc43)c2n1 | -57 | -39 | -63 | -40% | 25%
Nc1ccc2ncc(Nc3ccc(Cl)c(Cl)c3)nc2c1 | -15 | 0 | 57 | 97% (active) | 97% (active)
[O-]c1c2cc(-[n+]3c(-c4ccccc4)cc(-c4ccccc4)cc3-c3ccccc3)cc1COCCOCCOCCOCCOC2 | -2 | -3 | -2 | 18% | 82% (active)
Cc1c2ccncc2c(C)c2c1oc1ccccc12 | 7 | 17 | 57 | 94% (active) | 98% (active)
